Experimental data reported in ChEMBL document CHEMBL1961873, “Compounds: GSK PKIS; Assays: Nanosyn kinase panel” (2012).
Several values for one entry are separate records, joined by “and”; a condition that tells them apart may be missing. Identical values can stand only once.

What was measured:
[1] = molecular target: Mitogen-activated protein kinase kinase kinase kinase 4 (Homo sapiens) (UniProt O95819); settings: at 1 µM;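 further: reported figure is an averaged inhibition value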
[2] = molecular target: Dual specificity mitogen-activated protein kinase kinase 1 (Homo sapiens) (UniProt Q02750); settings: at 0.1 µM
Dual specificity mitogen-activated protein kinase kinase 1 (Homo sapiens), sequence (Q02750 whole entry): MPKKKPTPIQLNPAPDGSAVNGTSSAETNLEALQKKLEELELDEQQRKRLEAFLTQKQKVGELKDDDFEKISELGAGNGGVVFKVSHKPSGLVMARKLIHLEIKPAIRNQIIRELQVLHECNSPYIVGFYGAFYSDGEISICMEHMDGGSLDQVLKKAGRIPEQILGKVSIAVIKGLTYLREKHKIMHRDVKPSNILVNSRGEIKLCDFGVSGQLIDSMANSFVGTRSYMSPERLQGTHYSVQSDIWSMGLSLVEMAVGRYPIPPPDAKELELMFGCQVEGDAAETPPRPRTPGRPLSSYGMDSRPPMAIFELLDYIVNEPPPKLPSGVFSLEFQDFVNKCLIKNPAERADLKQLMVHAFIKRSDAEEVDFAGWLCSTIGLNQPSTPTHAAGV

[3] = molecular target: Dual specificity mitogen-activated protein kinase kinase 1 (Homo sapiens) (UniProt Q02750); settings: at 1 µM
[4] = molecular target: Misshapen-like kinase 1 (Homo sapiens) (UniProt Q8N4C8); settings: at 0.1 µM
Misshapen-like kinase 1 (Homo sapiens), sequence (Q8N4C8 whole entry, looked up): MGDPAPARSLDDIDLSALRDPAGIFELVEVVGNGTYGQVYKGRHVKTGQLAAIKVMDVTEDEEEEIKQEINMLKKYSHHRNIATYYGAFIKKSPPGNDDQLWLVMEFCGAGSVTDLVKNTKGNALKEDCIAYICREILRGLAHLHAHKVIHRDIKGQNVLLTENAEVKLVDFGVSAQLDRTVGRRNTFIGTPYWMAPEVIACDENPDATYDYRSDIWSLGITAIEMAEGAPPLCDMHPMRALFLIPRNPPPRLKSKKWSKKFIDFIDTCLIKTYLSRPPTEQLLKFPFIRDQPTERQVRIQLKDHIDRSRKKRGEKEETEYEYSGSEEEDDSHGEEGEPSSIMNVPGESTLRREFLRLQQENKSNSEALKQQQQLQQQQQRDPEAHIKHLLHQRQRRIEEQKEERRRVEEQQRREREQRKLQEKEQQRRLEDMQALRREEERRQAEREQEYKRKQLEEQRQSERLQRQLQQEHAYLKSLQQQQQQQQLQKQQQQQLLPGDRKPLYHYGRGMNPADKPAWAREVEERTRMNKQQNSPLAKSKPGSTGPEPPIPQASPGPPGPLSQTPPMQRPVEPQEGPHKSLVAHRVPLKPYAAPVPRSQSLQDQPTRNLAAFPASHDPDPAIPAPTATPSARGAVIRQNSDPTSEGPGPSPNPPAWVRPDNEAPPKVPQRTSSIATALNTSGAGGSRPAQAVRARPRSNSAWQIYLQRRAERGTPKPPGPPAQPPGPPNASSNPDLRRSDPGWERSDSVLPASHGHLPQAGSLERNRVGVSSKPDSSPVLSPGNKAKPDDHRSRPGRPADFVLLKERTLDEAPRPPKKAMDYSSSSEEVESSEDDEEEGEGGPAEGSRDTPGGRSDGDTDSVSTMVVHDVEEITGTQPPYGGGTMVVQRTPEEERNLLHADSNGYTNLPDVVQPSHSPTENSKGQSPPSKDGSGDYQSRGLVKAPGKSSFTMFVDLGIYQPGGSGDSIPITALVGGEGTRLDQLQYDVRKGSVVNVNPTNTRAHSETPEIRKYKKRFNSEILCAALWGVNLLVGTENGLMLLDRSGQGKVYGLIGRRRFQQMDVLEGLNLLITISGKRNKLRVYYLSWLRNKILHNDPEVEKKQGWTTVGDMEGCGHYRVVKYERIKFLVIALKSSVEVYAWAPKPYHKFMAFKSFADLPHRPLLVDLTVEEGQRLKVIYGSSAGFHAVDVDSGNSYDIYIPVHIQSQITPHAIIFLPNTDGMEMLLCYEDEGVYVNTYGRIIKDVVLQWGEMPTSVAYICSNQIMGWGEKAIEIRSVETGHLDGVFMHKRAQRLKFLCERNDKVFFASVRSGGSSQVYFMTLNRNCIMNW

[5] = molecular target: Misshapen-like kinase 1 (Homo sapiens) (UniProt Q8N4C8); settings: at 1 µM
[6] = molecular target: T1, Serine/threonine-protein kinase 4 (Homo sapiens) (UniProt Q13043); settings: at 0.1 µM
T1 sequence (whole entry): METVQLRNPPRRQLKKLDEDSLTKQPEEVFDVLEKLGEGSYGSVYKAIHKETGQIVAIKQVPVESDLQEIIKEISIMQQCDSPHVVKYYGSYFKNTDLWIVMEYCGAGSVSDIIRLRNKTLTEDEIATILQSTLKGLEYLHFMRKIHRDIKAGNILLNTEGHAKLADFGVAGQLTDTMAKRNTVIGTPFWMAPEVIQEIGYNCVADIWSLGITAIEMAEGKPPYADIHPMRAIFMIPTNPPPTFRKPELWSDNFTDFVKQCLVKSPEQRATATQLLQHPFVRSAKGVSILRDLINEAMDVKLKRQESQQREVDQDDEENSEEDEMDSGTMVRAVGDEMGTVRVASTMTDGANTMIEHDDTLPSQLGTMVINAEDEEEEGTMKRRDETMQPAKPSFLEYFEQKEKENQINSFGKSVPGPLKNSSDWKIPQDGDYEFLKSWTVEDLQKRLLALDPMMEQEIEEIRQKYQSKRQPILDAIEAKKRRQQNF

[7] = molecular target: T1, Serine/threonine-protein kinase 4 (Homo sapiens); settings: at 1 µM
[8] = molecular target: T2, Serine/threonine-protein kinase 3 (Homo sapiens) (UniProt Q13188); settings: at 0.1 µM
T2 sequence (whole entry): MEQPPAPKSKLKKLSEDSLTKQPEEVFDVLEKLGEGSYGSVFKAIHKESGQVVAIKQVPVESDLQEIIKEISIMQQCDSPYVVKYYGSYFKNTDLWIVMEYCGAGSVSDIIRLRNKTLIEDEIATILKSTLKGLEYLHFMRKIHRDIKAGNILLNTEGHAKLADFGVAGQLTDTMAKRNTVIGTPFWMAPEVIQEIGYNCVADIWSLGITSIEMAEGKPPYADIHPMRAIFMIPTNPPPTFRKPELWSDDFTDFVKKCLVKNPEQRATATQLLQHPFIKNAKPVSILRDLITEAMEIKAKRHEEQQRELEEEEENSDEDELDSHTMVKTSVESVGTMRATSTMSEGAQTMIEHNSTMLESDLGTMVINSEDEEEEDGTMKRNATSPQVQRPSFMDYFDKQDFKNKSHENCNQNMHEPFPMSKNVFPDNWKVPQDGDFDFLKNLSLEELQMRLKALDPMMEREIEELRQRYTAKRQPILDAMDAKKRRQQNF

[9] = molecular target: T2, Serine/threonine-protein kinase 3 (Homo sapiens); settings: at 1 µM
[10] = molecular target: Serine/threonine-protein kinase 26 (Homo sapiens) (UniProt Q9P289); settings: at 0.1 µM
Serine/threonine-protein kinase 26 (Homo sapiens), sequence (Q9P289 2-416 limits assumed): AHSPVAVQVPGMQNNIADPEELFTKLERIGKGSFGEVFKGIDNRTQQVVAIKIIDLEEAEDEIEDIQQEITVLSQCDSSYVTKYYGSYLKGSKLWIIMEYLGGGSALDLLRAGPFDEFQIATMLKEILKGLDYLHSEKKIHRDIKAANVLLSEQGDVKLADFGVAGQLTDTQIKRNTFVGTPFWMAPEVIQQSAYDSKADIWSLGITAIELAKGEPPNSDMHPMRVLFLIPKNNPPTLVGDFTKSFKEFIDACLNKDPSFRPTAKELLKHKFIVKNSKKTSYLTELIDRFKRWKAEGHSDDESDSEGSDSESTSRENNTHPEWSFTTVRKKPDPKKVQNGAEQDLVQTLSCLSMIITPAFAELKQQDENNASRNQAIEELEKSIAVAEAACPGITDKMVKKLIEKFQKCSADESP

[11] = molecular target: Serine/threonine-protein kinase 26 (Homo sapiens) (UniProt Q9P289); settings: at 1 µM
[12] = molecular target: Serine/threonine-protein kinase PAK 1 (Homo sapiens) (UniProt Q13153); settings: at 0.1 µM
[13] = molecular target: Serine/threonine-protein kinase PAK 1 (Homo sapiens) (UniProt Q13153); settings: at 1 µM
[14] = molecular target: Serine/threonine-protein kinase PAK 2 (Homo sapiens) (UniProt Q13177); settings: at 0.1 µM
[15] = molecular target: Serine/threonine-protein kinase PAK 2 (Homo sapiens) (UniProt Q13177); settings: at 1 µM
[16] = molecular target: Serine/threonine-protein kinase PAK 3 (Homo sapiens) (UniProt O75914); settings: at 0.1 µM
[17] = molecular target: Serine/threonine-protein kinase PAK 3 (Homo sapiens) (UniProt O75914); settings: at 1 µM
[18] = molecular target: Serine/threonine-protein kinase PAK 5 (Homo sapiens) (UniProt Q9P286); settings: at 0.1 µM
Serine/threonine-protein kinase PAK 5 (Homo sapiens), sequence (Q9P286 whole entry, looked up): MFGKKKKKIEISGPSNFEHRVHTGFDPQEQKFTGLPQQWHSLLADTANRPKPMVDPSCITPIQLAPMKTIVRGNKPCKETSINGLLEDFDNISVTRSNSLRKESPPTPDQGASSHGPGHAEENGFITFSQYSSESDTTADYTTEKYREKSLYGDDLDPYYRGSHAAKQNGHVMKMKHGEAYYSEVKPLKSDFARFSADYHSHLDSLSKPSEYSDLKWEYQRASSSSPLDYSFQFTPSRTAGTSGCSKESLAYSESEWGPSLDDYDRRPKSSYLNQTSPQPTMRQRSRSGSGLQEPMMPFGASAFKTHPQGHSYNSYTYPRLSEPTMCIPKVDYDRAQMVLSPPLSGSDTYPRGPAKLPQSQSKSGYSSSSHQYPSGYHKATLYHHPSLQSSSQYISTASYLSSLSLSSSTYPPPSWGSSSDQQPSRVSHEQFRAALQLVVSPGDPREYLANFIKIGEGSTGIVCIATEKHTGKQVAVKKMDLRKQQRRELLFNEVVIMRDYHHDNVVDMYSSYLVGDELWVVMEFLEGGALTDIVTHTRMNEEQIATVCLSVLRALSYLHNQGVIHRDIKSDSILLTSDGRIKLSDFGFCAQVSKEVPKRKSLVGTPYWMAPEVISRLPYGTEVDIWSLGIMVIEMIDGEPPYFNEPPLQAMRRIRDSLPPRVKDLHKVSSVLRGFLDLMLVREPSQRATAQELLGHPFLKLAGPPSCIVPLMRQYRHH

[19] = molecular target: Serine/threonine-protein kinase PAK 5 (Homo sapiens) (UniProt Q9P286); settings: at 1 µM
[20] = molecular target: Serine/threonine-protein kinase PAK 6 (Homo sapiens) (UniProt Q9NQU5); settings: at 0.1 µM;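 further: mean PAK6 inhibition reported from the GSK PKIS screen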
Serine/threonine-protein kinase PAK 6 (Homo sapiens), sequence (Q9NQU5 whole entry, looked up): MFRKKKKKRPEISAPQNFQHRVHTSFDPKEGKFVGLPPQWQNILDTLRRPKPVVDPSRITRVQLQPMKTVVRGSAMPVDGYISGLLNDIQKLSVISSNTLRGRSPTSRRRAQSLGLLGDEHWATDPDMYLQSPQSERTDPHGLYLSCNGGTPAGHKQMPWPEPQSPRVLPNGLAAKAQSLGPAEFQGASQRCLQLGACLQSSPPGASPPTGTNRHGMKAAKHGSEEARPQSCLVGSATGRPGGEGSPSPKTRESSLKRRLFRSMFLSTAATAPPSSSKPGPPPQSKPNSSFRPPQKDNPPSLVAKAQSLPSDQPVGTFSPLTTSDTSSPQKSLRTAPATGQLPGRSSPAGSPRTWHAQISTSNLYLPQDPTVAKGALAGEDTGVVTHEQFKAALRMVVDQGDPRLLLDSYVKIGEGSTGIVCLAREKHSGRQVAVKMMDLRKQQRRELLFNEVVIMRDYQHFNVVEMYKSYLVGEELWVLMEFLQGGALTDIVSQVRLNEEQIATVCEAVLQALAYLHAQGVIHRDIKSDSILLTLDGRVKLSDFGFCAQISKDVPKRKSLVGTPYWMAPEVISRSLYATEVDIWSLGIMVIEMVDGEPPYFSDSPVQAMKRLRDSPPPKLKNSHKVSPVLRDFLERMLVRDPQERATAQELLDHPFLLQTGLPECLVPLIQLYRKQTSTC

Mitogen-activated protein kinase kinase kinase kinase 4 (Homo sapiens), sequence (O95819 2-1239 limits assumed): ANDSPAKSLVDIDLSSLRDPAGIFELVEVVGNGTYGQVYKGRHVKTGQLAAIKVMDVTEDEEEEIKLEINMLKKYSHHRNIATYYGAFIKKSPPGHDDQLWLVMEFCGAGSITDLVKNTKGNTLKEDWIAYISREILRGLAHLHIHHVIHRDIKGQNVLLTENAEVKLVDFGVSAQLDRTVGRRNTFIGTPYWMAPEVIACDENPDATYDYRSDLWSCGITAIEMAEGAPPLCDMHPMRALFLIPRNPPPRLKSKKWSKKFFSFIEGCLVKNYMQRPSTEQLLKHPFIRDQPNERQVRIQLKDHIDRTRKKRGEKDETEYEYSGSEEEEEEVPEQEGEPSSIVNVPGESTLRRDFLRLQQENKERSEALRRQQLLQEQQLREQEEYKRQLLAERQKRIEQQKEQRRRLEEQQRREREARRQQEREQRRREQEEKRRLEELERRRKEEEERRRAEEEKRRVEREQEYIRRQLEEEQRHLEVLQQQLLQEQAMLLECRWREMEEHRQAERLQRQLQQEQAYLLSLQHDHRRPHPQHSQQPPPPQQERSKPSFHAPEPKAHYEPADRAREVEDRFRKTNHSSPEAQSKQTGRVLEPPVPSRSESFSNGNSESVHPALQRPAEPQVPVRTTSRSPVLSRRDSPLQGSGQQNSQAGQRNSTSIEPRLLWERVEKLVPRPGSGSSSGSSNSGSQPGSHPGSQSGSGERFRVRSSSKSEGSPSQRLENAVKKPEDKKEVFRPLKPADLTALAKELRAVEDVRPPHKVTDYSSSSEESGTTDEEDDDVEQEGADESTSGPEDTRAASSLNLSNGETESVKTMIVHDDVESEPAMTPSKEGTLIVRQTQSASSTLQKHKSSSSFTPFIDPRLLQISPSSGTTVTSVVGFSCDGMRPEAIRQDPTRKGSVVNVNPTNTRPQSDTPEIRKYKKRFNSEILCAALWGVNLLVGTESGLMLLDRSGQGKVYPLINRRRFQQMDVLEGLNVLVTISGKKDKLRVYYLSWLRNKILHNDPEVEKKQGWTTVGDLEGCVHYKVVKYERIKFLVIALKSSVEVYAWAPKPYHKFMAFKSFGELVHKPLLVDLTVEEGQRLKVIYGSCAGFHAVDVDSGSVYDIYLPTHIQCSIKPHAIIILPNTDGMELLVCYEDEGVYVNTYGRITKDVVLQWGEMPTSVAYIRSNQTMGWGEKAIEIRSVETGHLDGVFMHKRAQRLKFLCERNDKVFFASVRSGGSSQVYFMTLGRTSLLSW

| SMILES | inhibition [1] | inhibition [2] | inhibition [3] | inhibition [4] | inhibition [5] | inhibition [6] | inhibition [7] | inhibition [8] | inhibition [9] | inhibition [10] | inhibition [11] | inhibition [12] | inhibition [13] | inhibition [14] | inhibition [15] | inhibition [16] | inhibition [17] | inhibition [18] | inhibition [19] | inhibition [20] |
| --- | --- | --- | --- | --- | --- | --- | --- | --- | --- | --- | --- | --- | --- | --- | --- | --- | --- | --- | --- | --- |
| CN(C)CCNC(=O)Nc1ccc(N(C)c2ccnc(Nc3ccc(CS(C)(=O)=O)cc3)n2)cc1 | 14.6% | 4.9% | 4.12% | 5.87% | 10.1% | 6.4% | 11.4% | 6.63% | 6.98% | -0.89% | -2.49% | 4.61% | 9.49% | 1.79% | 2.9% | 3.73% | 4.29% | 1.15% | 6.27% | -1.56% |
| Cc1ccc(-c2cc3c(NC(=O)C4CC4)ncnc3o2)cc1 | 8.27% | 3.02% | 3.21% | 6.35% | 8.16% | 6.14% | 7.49% | 5.64% | 4.87% | -2.57% | -2.53% | 3.85% | 5.51% | 1.95% | 1.97% | 3.79% | 4.95% | 4.59% | -3.05% | 4.74% |
| CC1(C)CC(n2cnc(-c3ccc(F)cc3)c2-c2ccnc(N)n2)CC(C)(C)N1 | 2.96% | 1.4% | 1.04% | 1.2% | 4.78% | -3.13% | -0.15% | -0.38% | -1.38% | -0.28% | -4.55% | 0.1% | 2.11% | -0.56% | 0.36% | 0.33% | 0.79% | 4.67% | 0.79% | 1.59% |
| CNC(=O)c1cncc(/C=C/c2ccccc2C)c1 | 19.7% | 6.36% | 5.22% | 8.44% | 15.5% | 9.28% | 17.2% | 9.07% | 15.2% | 1.02% | 2.47% | 4.67% | 7.54% | 2.06% | 2.02% | 4.95% | 5.93% | 15.4% | 4.8% | -2.91% |
| COc1ccccc1-c1cc(/C=C2\C(=O)Nc3ncc(Br)cc32)cc(Br)c1O | 14% | 6.54% | 5.7% | 5.71% | 13.3% | 6.41% | 8.19% | 7.78% | 8.09% | 2.55% | 13.5% | 6.7% | 6.23% | 1.92% | 2.48% | 4.55% | 5.35% | 0.29% | 0.44% | -1.24% |
| Nc1ncnc2occ(-c3ccc(NC(=O)Nc4cc(C(F)(F)F)ccc4F)cc3)c12 | 22.3% and 6.15% | 1.15% and -1.72% | 2.3% and 0.44% | 6.26% and -2.13% | 19.9% and 2.27% | 4.27% and -2.54% | 8.75% and 0.44% | 4.42% and -3.89% | 6.36% and -2.2% | 0.12% and -0.14% | 1.08% and -2.02% | 3.44% and -1.9% | 4.36% and -1.17% | 0.88% and -1% | 1.23% and -1.68% | 2.44% and -2.03% | 1.87% and -1.59% | -0.44% and -3.26% | -2.53% and -0.87% | 1.24% |
| COc1cc(N2CCN(C(C)C)CC2)ccc1Nc1nc(Nc2cccc3ncccc23)c2cc[nH]c2n1 | 8.08% | -1.29% | 0.07% | 0.56% | 6.73% | -1.1% | 0.07% | 0.03% | 0.57% | -0.29% | 1.78% | 0.3% | -1.25% | 0.87% | -0.27% | -1.68% | -0.48% | -2.43% | -1.65% | 1.57% |
| NS(=O)(=O)c1cccc(N/C=C2\C(=O)Nc3ccccc32)c1 | 78.2% | 4.87% | 5.35% | 18.4% | 70.2% | 7.24% | 26.1% | 5.78% | 21.2% | -1.63% | -1.86% | 5.24% | 8.78% | 1.76% | 2.04% | 4.81% | 4.94% | -8.13% | -8.7% | 3.85% |
| COc1ccc(-c2nn3ncccc3c2-c2ccnc(Nc3ccc(F)c(F)c3)n2)cc1 | 16.4% | 6.07% | 3.87% | 9.98% | 13.8% | 6.88% | 11.6% | 5.53% | 10.2% | -0.41% | 0.76% | 3.1% | 5.49% | 1.93% | 0.93% | 2.36% | 5.12% | 3.31% | 0.77% | 5.78% |
| CC(C)c1ccc(-c2cc(-c3c[nH]nc3-c3ccccn3)ccn2)cc1 | 53.8% | 0.36% | 2.47% | 7.67% | 37.6% | 0.63% | -0.98% | 1.18% | 0.64% | 0.06% | 3.31% | 1.09% | -1.39% | 0.93% | -0.21% | -0.3% | 0.21% | -1.29% | -0.36% | 2.8% |
| CN1CCN(Cc2ccc(-c3cc4ncnc(Nc5ccc(OCc6cccc(F)c6)c(Cl)c5)c4s3)o2)CC1 | 8.74% and 16.5% | 3.63% and 7.76% | 3.91% and 8.23% | 4.62% and 8.19% | 7.44% and 13.7% | 2.15% and 5.51% | 5.38% and 9.4% | 1.94% and 6.66% | 4.21% and 9.14% | -0.84% and -1.22% | -2.57% and -0.01% | 6.52% and 11.3% | 6.39% and 9.31% | 0.62% and 1.36% | 1.83% and 3.59% | 3.14% and 6.57% | 5.4% and 6.56% | 2.6% | 5.21% | -1.82% |
| COc1ccc2ncn(-c3cc(O[C@H](C)c4ccccc4C(F)(F)F)c(C(N)=O)s3)c2c1 | 3.61% | 0.25% | -0.57% | 1.05% | 4.03% | 1.43% | 22.5% | 0.2% | 18.8% | 0.64% | 13.1% | -0.34% | 2.49% | -1.58% | -0.3% | -2.52% | 0.02% | -6.5% | -1.3% | -7.06% |
| CCN1CCC(C(=O)Nc2n[nH]c3nnc(-c4cccc(F)c4F)cc23)CC1 | 6.9% | 2.15% | 2% | 2.44% | 5.72% | 0.2% | 4.08% | -0.56% | 2.63% | 0.52% | 0.11% | -3.4% | -3.06% | -1.1% | -2.04% | -0.81% | -0.69% | 0% | 1.08% | -5.45% |
| Nc1nonc1-c1nc2cnccc2n1C1CC1 | 39.8% and 40% | 3% and 3.58% | 6.15% and 7.11% | 9.13% and 8.38% | 30.2% and 28.1% | 6.61% and 2.32% | 23.1% and 15.3% | 6.77% and 2.58% | 17.9% and 12.6% | -0.67% and -1.23% | -0.64% and -0.44% | 6.95% and 4.45% | 7.1% and 6.44% | 3.23% and 1.09% | 2.18% and 0.82% | 4.18% and 2.78% | 5.29% and 3.12% | 0.47% and 4.24% | 1.66% and 0.23% | 7.48% and 3.54% |
| COc1c(C(N)=O)cc(-c2ccc(Cl)cc2)cc1-c1ccc(S(N)(=O)=O)cc1 | 5.7% | 3.99% | 3.65% | 6.03% | 7.24% | 2.89% | 4.76% | 5.08% | 4.15% | -1.15% | 1.45% | 6.68% | 12.1% | 2.72% | 2.55% | 4.51% | 7.97% | 6.72% | 3.56% | -7.76% |
